# FBW7 act: activators of human E3 ligase FBW7 | Q969H0 | AlphaScreen FBW7–phospho-cyclin E peptide binding, activator screen | normalized activity (activation), % at 26.1 µM | 650,000 compounds, 0.13% hits | AID 1259310; in the data active = normalized activity above about 1.9%;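 note: purified mutant Fbw7 with reduced substrate affinity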
# GPR151 activ: human GPR151 activation. Q8TDV0. PathHunter beta-arrestin GPR151 cells, luminescence. activation, % at 11.2 µM. 650,000 compounds, 1% hits. AID 1508602; in the data active = activation above about 4.9%;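 note: 0% = median of compound wells and 100% = cells with positive control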
# Target sequence (Q8TDV0 whole entry, looked up): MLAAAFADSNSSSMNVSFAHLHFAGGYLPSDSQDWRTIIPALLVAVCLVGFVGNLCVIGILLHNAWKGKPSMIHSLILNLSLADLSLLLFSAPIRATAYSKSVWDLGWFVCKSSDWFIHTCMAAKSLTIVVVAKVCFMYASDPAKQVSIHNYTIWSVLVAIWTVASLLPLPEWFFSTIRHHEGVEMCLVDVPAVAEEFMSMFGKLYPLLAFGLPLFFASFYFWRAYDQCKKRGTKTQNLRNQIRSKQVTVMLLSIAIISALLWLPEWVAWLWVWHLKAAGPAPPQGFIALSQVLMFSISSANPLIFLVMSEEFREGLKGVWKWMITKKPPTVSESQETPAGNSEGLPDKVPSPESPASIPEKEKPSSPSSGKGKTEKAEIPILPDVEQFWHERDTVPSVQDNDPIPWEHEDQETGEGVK
# TEAD-YAP block: TEAD-YAP interaction inhibition; AID 1259422; 640,000 compounds, 1.4% hits; HEK-TIYL cells, TEAD-Gal4/YAP UAS-luciferase luminescence; inhibition, % at 9.12 µM; in the data active = inhibition above about 32%;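 note: 0% = median of test compound wells and 100% = reference inhibitor wells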
# MITF inh: human MITF inhibition, primary screen | inhibition, % at 2.6 µM | O75030 | AlphaScreen MITF homodimerization, bead proximity signal | AID 1259374 | 650,000 compounds, 0.91% hits; in the data active = inhibition above about 50%;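 note: 0% = vehicle wells with protein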
# GPR151 conf act: confirmation of human GPR151 activators; shares compounds with GPR151 activ; GPR151 PathHunter beta-arrestin cells, luminescence, 90 min; % of EA-reagent control over plate median; activation, % at 11.2 µM; 6,700 tested, under 10 active; AID 1508609;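 active = mean percent activation across replicates above the confirmation screen cutoff of 4.91%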
# GPR119 counter: GPR119 activation, counter-screen for GPR151 activators; shares compounds with GPR151 activ; GPR119 PathHunter beta-arrestin cells, luminescence, 90 min; 0 = compound-well median, 100 = enzyme-acceptor control; activation, % at 11.2 µM; 6,700 compounds, 0.3% hits; AID 1508611;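 active = mean percent activation in the counterscreen above 29.09%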;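 note: counterscreen on off-target GPR119 to flag nonselective hits from the GPR151 activator screen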
# Starred values were filed as active, the others as inactive; nt = no result given; ! = not active in a repeat. Rows were chosen to be rich in hits. Some 3.4% of all compounds tested hit in one or more screens of this group.
SMILES,FBW7 act,GPR151 activ,TEAD-YAP block,MITF inh,GPR151 conf act,GPR119 counter
CCn1c(C)nc2cc(CO)ccc21,0,1,-6,10,nt,nt
CCCCCCSc1nnc2c3ccccc3n(C)c2n1,0,0,1,0,nt,nt
O=C(CSc1nccn1Cc1ccc(F)cc1)Nc1nccs1,0,7.0*,-16,-7,0,-2
COc1ccc(/C=C2\Oc3c(ccc(O)c3CN3CCCC3)C2=O)cc1,0,0,2,15,nt,nt
O=C(NC1CC1)C1CC(=O)N(c2ccc(Br)cc2)C1 (stereo unspecified),0,-1,-5,11,nt,nt
CC(=O)Nc1cccc(NC(=O)CSc2ccc(-c3nc4cc(C)c(C)cc4[nH]3)cn2)c1,0,-1,-45,-13,nt,nt
Fc1ccc(-c2nc(-c3ccccc3)no2)cc1,1,0,-34,17,nt,nt
COC(=O)/C=C1\S/C(=N\N=C\c2ccc3c(c2)OCO3)NC1=O,0,-1,-2,-1,nt,nt
CCn1c(SCC(=O)c2ccccc2)nnc1-c1ccccn1,-1,0,-58,6,nt,nt
CC(C)(C)c1ccc(OCC(O)CN(CCO)CCO)cc1 (stereo unspecified),0,0,-19,12,nt,nt
O=C(Nc1ccc2nn(-c3ccccc3)nc2c1)c1ccc(-c2cccc([N+](=O)[O-])c2)o1,0,5.1*,1,-1,0,12
COc1cc(NC(=O)CN(C)S(=O)(=O)c2ccc3ccccc3c2)c(OC)cc1Cl,0,5.8*,-2,0,-1,-16
Cc1cccc2sc(NC(=O)/C=C\C(=O)O)nc12,0,6.8*,6,14,0,16
COc1ccc(CC(=O)N2N=C(c3cccnc3)CC2(O)C(F)(F)F)cc1 (stereo unspecified),1,4.9*,25,2,1,10
c1ccc(NC2=NCCC2)cc1,0,7.1*,8,-1,0,-6
CNS(=O)(=O)c1cccc(C(=O)OCC(=O)C(C)(C)C)c1,0,7.1*,-3,-2,0,8
CCOC(=O)c1cc2cccc(NS(=O)(=O)c3cccs3)c2[nH]1,0,-2,4,6,nt,nt
CCOC(=O)N1CCN(c2c(N3CCN(c4ccc(F)cc4)CC3)c(=O)c2=O)CC1,0,-2,-5,-4,nt,nt
O=C(CCCC(=O)N/N=C/c1cccc([N+](=O)[O-])c1)N/N=C/c1cccc([N+](=O)[O-])c1,0,14*,6,-8,1,2
O=C(N/N=C/c1cccc2ccccc12)c1ccccc1[N+](=O)[O-],0,11*,3,10,0,-5
COc1cccc(/C=N/NC(=O)CNc2cccc(Cl)c2)c1O,0,7.2*,17,12,-1,-13
CC1CC(C)CN(S(=O)(=O)c2ccc(F)c(C(=O)Nc3ccc(F)cc3)c2)C1 (stereo unspecified),0,5,1,5,nt,nt
C=CCn1c(SCc2ccc(OC)c([N+](=O)[O-])c2)nnc1-c1cccc(Br)c1,0,5.0*,-8,-18,0,-4
Cc1ccc(-n2c(CNS(C)(=O)=O)nnc2SCc2ccc(F)cc2)cc1,0,4.9*,15,13,1,-1
COc1cccc(NC(=O)C(CCSC)NC(=O)C2CCC(C)CC2)c1 (stereo unspecified),0,10*,-7,-4,1,-2
SMILES,FBW7 act,GPR151 activ,TEAD-YAP block,MITF inh,GPR151 conf act,GPR119 counter
O=C(Cc1ccc(-c2ccccc2)cc1)NCc1nnnn1-c1ccc(F)c(F)c1,0,-1,-2,4,nt,nt
CCc1ccc(NC(=O)C(CC)Sc2nc3cc(OC)c(OC)cc3c(=O)n2CCc2ccc(Cl)cc2)cc1 (stereo unspecified),0,6.5*,-12,-5,0,-11
Oc1ccc(CNC2CCN(Cc3ccccc3)CC2)cc1,0,3,9,47,nt,nt
Cc1ccc(C)n1CCN1CCN(S(=O)(=O)c2ccccc2)CC1,0,5.1*,5,-34,0,-3
O=C1CCCN1CCn1cnc2c(Nc3ccc4c(c3)OCO4)nc(N3CCN(Cc4ccc5c(c4)OCO5)CC3)nc21,0,5.1*,8,8,0,-7
CCCCNC(=O)c1cc(S(=O)(=O)N2CCOCC2)ccc1Sc1ccc(Br)cc1,0,0,0,2,nt,nt
COc1ccccc1NC(=O)c1ccc(NC(=O)COC(=O)c2ccc(O)cc2)cc1,0,5.4*,13,0,-2,-15
CCCNc1ccc2ncc(-c3cccc(O)c3)n2n1,0,-1,0,-15,nt,nt
O=c1[nH]c2ccc(S(=O)(=O)Nc3ccccc3)cc2o1,0,-1,-39,-9,nt,nt
CC(C)c1ccc(Nc2nccn3c(-c4ccc(O)cc4)cnc23)cc1,1,3,-10,5,nt,nt
CC(C)(C)C(=O)Oc1ccc2c(c1)O/C(=C\c1ccncc1)C2=O,0,0,4,6,nt,nt
CCN1C(=O)CSc2ccc(C(=O)NC3CCCC(C)C3C)cc21 (stereo unspecified),0,0,-1,1,nt,nt
Cc1cc(C)c(C#N)c(SCC(=O)Nc2ccccc2C(=O)O)n1,1,2,8,10,nt,nt
Cc1cc(=O)n(C)c(=O)n1Cc1ccccc1,0,-2,-6,9,nt,nt
Cc1ccc(C(=O)NC(C)C2CC3CCC2C3)cc1 (stereo unspecified),0,10*,-12,0,1,3
CC(=O)N1c2ccccc2NC2=C(C(=O)CC(C)(C)C2)C1c1ccccn1 (stereo unspecified),0,5.2*,-9,-21,0,8
CC(=O)C1=C(C)NC(SCC(N)=O)=C(C#N)C1c1cccc([N+](=O)[O-])c1 (stereo unspecified),0,9.3*,0,13,2,8
C=CCc1cc2c(C)cc(=O)oc2c(I)c1O,0,7.1*,-15,14,1,6
O=C(OCc1ccccc1)c1ccc(OC(=O)c2cc3ccccc3oc2=O)cc1,0,6.6*,11,-19,0,-2
C(=N\Nc1ccccc1)/c1ccc2c(c1)OCCO2,0,5.3*,-11,6,-1,-3
CC(C)n1cnc2c(Nc3ccc4c(c3)OCO4)nc(NCCN3CCOCC3)nc21,0,-1,-16,-12,nt,nt
C=CCNC(=O)COc1c(C)cc(Br)cc1C,0,12*,1,-10,0,2
Cc1ccc(CC(=O)O/N=C(\N)Cc2cccc3ccccc23)cc1,0,5.5*,10,7,0,-4
COC(=O)[C@@H]1CCCN1Cc1ccc2c(c1)CN(Cc1ccc3c(c1)OCCO3)CCO2,0,-1,0,16,nt,nt
COc1ccc2nc(C)cc(Nc3ccccc3OC)c2c1,1,-1,17,19,nt,nt

# From PubChem
